± gives the standard deviation of the averaged measurements.
Tests used:
[1] = system: Saccharomyces cerevisiae BY4741 SeMeCo community; assay: mean cell size (pixel area) (pixels); higher = larger cells; conditions: 10 µM; 24 h; SM minimal medium
Method in brief: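 Yeast cells were fixed with paraformaldehyde, imaged by automated confocal microscopy and analysed in Harmony to obtain mean cell pixel area per well. They came from a four-plasmid fluorescent Saccharomyces cerevisiae BY4741 community, each plasmid complementing one auxotrophy and carrying a fluorescent marker. Before imaging, 70 µl of culture at OD600 = 0.3 was incubated for 24 h in SM medium in 384-well plates predosed acoustically with drug (final 10 µM). Values are means of 3 replicates. Same SeMeCo high-content imaging drug screen: Selleck FDA-approved drugs at 10 µM, 24 h in SM medium, 384-well plates, 3 replicates.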

[2] = system: Saccharomyces cerevisiae BY4741 SeMeCo community; assay: z-score of prototroph abundance vs DMSO median; higher = larger share of this subpopulation than in DMSO controls; conditions: 10 µM; 24 h; SM minimal medium; subpopulation (auxotrophy): Prototroph
Method in brief: (§1)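 Four plasmids, each restoring a single auxotrophy and encoding a distinct fluorescent protein, were carried by a Saccharomyces cerevisiae BY4741 community. After overnight growth to OD600 1.0 and dilution to 0.3, 70 µl per well was grown for 24 h in minimal SM medium on 384-well plates acoustically predosed with library drugs at 10 µM final. Following paraformaldehyde fixation, automated confocal microscopy was used, with single-auxotroph fluorescent strains defining thresholds and autofluorescence correction. Subpopulation abundance was then scored as a z-score against the vehicle-well median.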

[3] = system: Saccharomyces cerevisiae BY4741 SeMeCo community; assay: z-score of subpopulation abundance vs DMSO median, subpopulation auxotrophic for M; higher = larger share of this subpopulation than in DMSO controls; conditions: 10 µM; 24 h; SM minimal medium; subpopulation (auxotrophy): M
Method in brief: as §1

[4] = system: Saccharomyces cerevisiae BY4741 SeMeCo community; assay: z-score of subpopulation abundance vs DMSO median, subpopulation auxotrophic for L; higher = larger share of this subpopulation than in DMSO controls; conditions: 10 µM; 24 h; SM minimal medium; subpopulation (auxotrophy): L
Method in brief: as §1

[5] = system: Saccharomyces cerevisiae BY4741 SeMeCo community; assay: z-score of subpopulation abundance vs DMSO median, subpopulation auxotrophic for U; higher = larger share of this subpopulation than in DMSO controls; conditions: 10 µM; 24 h; SM minimal medium; subpopulation (auxotrophy): U
Method in brief: as §1

[6] = system: Saccharomyces cerevisiae BY4741 SeMeCo community; assay: z-score of subpopulation abundance vs DMSO median, subpopulation auxotrophic for H; higher = larger share of this subpopulation than in DMSO controls; conditions: 10 µM; 24 h; SM minimal medium; subpopulation (auxotrophy): H
Method in brief: as §1

[7] = system: Saccharomyces cerevisiae BY4741 SeMeCo community; assay: z-score of subpopulation abundance vs DMSO median, subpopulation auxotrophic for LU; higher = larger share of this subpopulation than in DMSO controls; conditions: 10 µM; 24 h; SM minimal medium; subpopulation (auxotrophy): LU
Method in brief: as §1

[8] = system: Saccharomyces cerevisiae BY4741 SeMeCo community; assay: z-score of subpopulation abundance vs DMSO median, subpopulation auxotrophic for LM; higher = larger share of this subpopulation than in DMSO controls; conditions: 10 µM; 24 h; SM minimal medium; subpopulation (auxotrophy): LM
Method in brief: as §1

[9] = system: Saccharomyces cerevisiae BY4741 SeMeCo community; assay: z-score of subpopulation abundance vs DMSO median, subpopulation auxotrophic for HM; higher = larger share of this subpopulation than in DMSO controls; conditions: 10 µM; 24 h; SM minimal medium; subpopulation (auxotrophy): HM
Method in brief: as §1

[10] = system: Saccharomyces cerevisiae BY4741 SeMeCo community; assay: z-score of subpopulation abundance vs DMSO median, subpopulation auxotrophic for HU; higher = larger share of this subpopulation than in DMSO controls; conditions: 10 µM; 24 h; SM minimal medium; subpopulation (auxotrophy): HU
Method in brief: as §1

[11] = system: Saccharomyces cerevisiae BY4741 SeMeCo community; assay: z-score of subpopulation abundance vs DMSO median, subpopulation auxotrophic for UM; higher = larger share of this subpopulation than in DMSO controls; conditions: 10 µM; 24 h; SM minimal medium; subpopulation (auxotrophy): UM
Method in brief: as §1

[12] = system: Saccharomyces cerevisiae BY4741 SeMeCo community; assay: z-score of subpopulation abundance vs DMSO median, subpopulation auxotrophic for HL; higher = larger share of this subpopulation than in DMSO controls; conditions: 10 µM; 24 h; SM minimal medium; subpopulation (auxotrophy): HL
Method in brief: as §1

[13] = system: Saccharomyces cerevisiae BY4741 SeMeCo community; assay: z-score of subpopulation abundance vs DMSO median, subpopulation auxotrophic for HLU; higher = larger share of this subpopulation than in DMSO controls; conditions: 10 µM; 24 h; SM minimal medium; subpopulation (auxotrophy): HLU
Method in brief: as §1

[14] = system: Saccharomyces cerevisiae BY4741 SeMeCo community; assay: z-score of subpopulation abundance vs DMSO median, subpopulation auxotrophic for HLM; higher = larger share of this subpopulation than in DMSO controls; conditions: 10 µM; 24 h; SM minimal medium; subpopulation (auxotrophy): HLM
Method in brief: as §1

[15] = system: Saccharomyces cerevisiae BY4741 SeMeCo community; assay: z-score of subpopulation abundance vs DMSO median, subpopulation auxotrophic for HUM; higher = larger share of this subpopulation than in DMSO controls; conditions: 10 µM; 24 h; SM minimal medium; subpopulation (auxotrophy): HUM
Method in brief: as §1

[16] = system: Saccharomyces cerevisiae BY4741 SeMeCo community; assay: z-score of subpopulation abundance vs DMSO median, subpopulation auxotrophic for LUM; higher = larger share of this subpopulation than in DMSO controls; conditions: 10 µM; 24 h; SM minimal medium; subpopulation (auxotrophy): LUM
Method in brief: as §1

[17] = system: Saccharomyces cerevisiae BY4741 SeMeCo community; assay: z-score of subpopulation abundance vs DMSO median, subpopulation auxotrophic for HLUM; higher = larger share of this subpopulation than in DMSO controls; conditions: 10 µM; 24 h; SM minimal medium; subpopulation (auxotrophy): HLUM
Method in brief: as §1

Structure (SMILES)	mean cell size [1]	z-score of prototroph abundance [2]	z-score of subpopulation abundance [3]	z-score of subpopulation abundance [4]	z-score of subpopulation abundance [5]	z-score of subpopulation abundance [6]	z-score of subpopulation abundance [7]	z-score of subpopulation abundance [8]	z-score of subpopulation abundance [9]	z-score of subpopulation abundance [10]	z-score of subpopulation abundance [11]	z-score of subpopulation abundance [12]	z-score of subpopulation abundance [13]	z-score of subpopulation abundance [14]	z-score of subpopulation abundance [15]	z-score of subpopulation abundance [16]	z-score of subpopulation abundance [17]
NC(=O)Cc1cccc(C(=O)c2ccccc2)c1N [Nepafenac]	12.3 ± 0.27	0.25	0.62	1.39	-1.24	-0.38	-0.55	1.58	0.5	-1.05	-0.53	0.69	0.04	-0.23	-0.01	0.29	0.1
Cn1c([N+](=O)[O-])cnc1COC(N)=O [Ronidazole]	12.5 ± 0.033	1.22	-0.37	-0.01	0.01	-1.34	-0.22	-0.82	-1.32	-1.13	-0.8	-0.38	-0.68	-0.96	-0.57	-0.5	-0.24
C=CC[N+]1([C@H]2C[C@H]3[C@@H]4CC[C@H]5C[C@H](O)[C@@H](N6CCOCC6)C[C@]5(C)[C@H]4CC[C@]3(C)[C@H]2OC(C)=O)CCCC1 [Rocuronium Bromide]	12.44 ± 0.065	0.88	-1.19	0.67	-0.5	-0.21	-0.06	-0.17	-0.59	-0.39	-0.71	-0.71	0	-0.65	-1.09	-0.48	-0.49
Oc1c(I)cc(Cl)c2cccnc12 [Clioquinol]	13.1 ± 0.49	-17.7	-0.87	-0.06	-1.64	9.23	10.4	5.23	37.7	16	6.49	9.34	41	119	16.6	9.68	22.7
N=C(N)NS(=O)(=O)c1ccc(N)cc1 [Sulfaguanidine]	12.3 ± 0.36	1.31	0	-0.1	-0.5		-0.67	-0.87	-0.09	-0.96	-0.62	-0.4	-0.69	-1.22	-1.13	-0.49	-1.13
Cc1cc(-c2ccc(/N=N/c3ccc4c(S(=O)(=O)O)cc(S(=O)(=O)O)c(N)c4c3O)c(C)c2)ccc1/N=N/c1ccc2c(S(=O)(=O)O)cc(S(=O)(=O)O)c(N)c2c1O [Evans Blue]	13.5 ± 0.98	-9.18	-14.3	-1.65	1.78	4.9	4.41	-5.69	-7.3	10.3	-9.56	8.09	429	-2.86	-6.59	-5.24	-2.52
NC(=O)C(c1ccccc1)(c1ccccc1)[C@@H]1CCN(CCc2ccc3c(c2)CCO3)C1 [Darifenacin HBr]	12.4 ± 0.39	0.34	0.85	-0.21	0.01	-1.43	-0.1	-0.2	-0.73	-0.14	0.53	-0.56	-0.45	-0.63	0.05	-0.55	-0.5
CCC(=O)c1c(O)cc(O)cc1O [Flopropione]	12.5 ± 0.18	0.7	0.69	-0.09	-0.13		-0.57	0.21	0.19	1.06	0.25		-0.08	0.03	-0.23	-0.46	-0.26
CC[C@H](C)[C@H](N)C1=N[C@H](C(=O)N[C@@H](CC(C)C)C(=O)N[C@H](CCC(=O)O)C(=O)N[C@H](C(=O)N[C@H]2CCCCNC(=O)[C@H](CC(N)=O)NC(=O)[C@@H](CC(=O)O)NC(=O)[C@H](Cc3cnc[nH]3)NC(=O)[C@@H](Cc3ccccc3)NC(=O)[C@H]([C@@H](C)CC)NC(=O)[C@@H](CCCN)NC2=O)[C@@H](C)CC)CS1 [Bacitracin]	12 ± 0.24	-2.14	-0.01	1.05	0.29		0.64	1.28	1.2	2.07	0.03	3.67	3.61	1.35	1.59	0.84	1.51
C[N+]1(C)[C@@H]2C[C@@H](OC(=O)C(O)(c3cccs3)c3cccs3)C[C@H]1[C@@H]1O[C@@H]12 [Tiotropium Bromide hydrate]	12.5 ± 0.25	0.56	0.04	-0.76	0.36		-0.81	-0.42	-0.06	-0.66	0.07	-0.52	-0.81	-0.78	-0.43	-0.67	-0.81
CC(=O)OCC1=C(C(=O)O)N2C(=O)[C@@H](NC(=O)Cc3cccs3)[C@H]2SC1 [Cephalothin]	12.7 ± 0.19	0.3	1.49	-0.16	-1.22	0.18	-0.87	0.02	1.49	-0.81	-0.2	-0.42	-0.21	0.05	-0.69	-0.19	-0.41
N[C@@H]1CONC1=O [D-Cycloserine]	11.8 ± 0.15	-0.18	-0.07	1.05	-1		-0.16	0.54	-0.26	-0.43	-0.3	0.99	0.51	0.38	0.3	0.83	0.69
Clc1ccc(C(Cn2ccnc2)OCc2csc3c(Cl)cccc23)c(Cl)c1 (stereo not given) [Sertaconazole nitrate]	12.5 ± 0.29	-8.82	-9.36	1.38	0.4	36.6	1.93	-3.39	0.2	14.5	-2.33	16.1	11.1	28.5	3.4	2.6	28.5
